According to publication PMC4336329 (PLoS ONE, 2015):
Out of some 310,000 compounds screened, about 14,000 (4.5%) showed an effect of 50% or more. The effect is printed as a negative number. For the sample, strong results were picked, then their nearest neighbours and some compounds at random.

Molecular target: human ether-à-go-go-related gene (hERG) potassium channel (human, UniProt Q12809)
Assay: primary screen, population patch clamp on CHO cells stably expressing hERG; higher = less effect of the substance
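Also: peak tail current of the secondary pulse compared with the same well before compound.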

human ether-à-go-go-related gene (hERG) potassium channel, sequence (Q12809 whole entry, looked up): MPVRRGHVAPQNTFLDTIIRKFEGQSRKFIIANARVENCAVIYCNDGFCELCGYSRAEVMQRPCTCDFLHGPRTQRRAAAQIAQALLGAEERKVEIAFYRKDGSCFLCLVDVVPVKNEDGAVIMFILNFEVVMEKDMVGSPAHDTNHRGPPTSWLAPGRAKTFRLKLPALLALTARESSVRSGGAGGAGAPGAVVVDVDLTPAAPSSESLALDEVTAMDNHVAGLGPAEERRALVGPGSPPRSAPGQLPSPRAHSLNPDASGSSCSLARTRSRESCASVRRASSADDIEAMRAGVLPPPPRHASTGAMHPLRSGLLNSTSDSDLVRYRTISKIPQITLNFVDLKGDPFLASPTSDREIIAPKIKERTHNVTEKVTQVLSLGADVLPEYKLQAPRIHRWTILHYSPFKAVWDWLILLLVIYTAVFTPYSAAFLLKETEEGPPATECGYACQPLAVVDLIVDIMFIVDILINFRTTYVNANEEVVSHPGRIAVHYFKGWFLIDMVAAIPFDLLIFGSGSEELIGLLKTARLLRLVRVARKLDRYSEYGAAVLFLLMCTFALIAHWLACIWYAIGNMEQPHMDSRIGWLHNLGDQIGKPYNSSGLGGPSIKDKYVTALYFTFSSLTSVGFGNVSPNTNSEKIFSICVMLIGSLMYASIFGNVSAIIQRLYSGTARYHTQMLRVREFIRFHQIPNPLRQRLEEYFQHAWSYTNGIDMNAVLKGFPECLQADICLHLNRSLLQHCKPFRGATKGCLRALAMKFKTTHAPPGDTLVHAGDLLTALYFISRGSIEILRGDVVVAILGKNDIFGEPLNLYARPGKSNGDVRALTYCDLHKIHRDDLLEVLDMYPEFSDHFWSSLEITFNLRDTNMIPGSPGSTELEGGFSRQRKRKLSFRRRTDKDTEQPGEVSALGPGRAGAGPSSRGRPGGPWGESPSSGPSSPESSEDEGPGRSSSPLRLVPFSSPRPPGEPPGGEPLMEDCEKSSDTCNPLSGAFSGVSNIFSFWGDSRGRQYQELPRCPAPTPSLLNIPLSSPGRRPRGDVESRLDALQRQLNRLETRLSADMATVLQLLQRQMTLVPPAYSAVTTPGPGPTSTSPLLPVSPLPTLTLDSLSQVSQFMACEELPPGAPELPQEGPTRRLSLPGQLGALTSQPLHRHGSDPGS

SMILES	hERG current change (%, negative = inhibition) at 10uM [%]
CCn1c(=O)c2c3c(sc2n2cnnc12)CCC3	20
CCn1c(SCC(=O)NCc2ccco2)nc2ccccc2c1=O	-34.4
Cc1ccc(-c2nc(C#N)c(N3CCC(C)CC3)o2)cc1	17.5
c1ccc(-n2ncc3c(NCc4ccccn4)ncnc32)cc1	0.854
COc1ccc(F)cc1C(=O)C1CCCN(Cc2cnc(N3CCCC3)s2)C1 (centres unmarked)	-29.4
CCOC(=O)C(NC(C)=O)(Nc1ccc(F)cc1)C(F)(F)F (centres unmarked)	-3.72
CCOC(=O)c1cccc(NC(=O)/C(=C\c2ccccc2)NC(=O)c2ccccc2Cl)c1	3.62
Cc1ccc(-n2ncc3c2CCCC3NC(=O)c2ocnc2C)cc1C (centres unmarked)	1.26
CCOc1ccc(C(O)Cn2c(=N)n(CCN3CCCCC3)c3ccccc32)cc1.Cl (centres unmarked)	-77.2
CCOC(=O)c1sc(NC(=O)COc2ccc3c(c2)OCO3)nc1C	7.47
O=C(C1CC1)N1CCN(Cc2ccccc2)CC1	-32.1
Cc1nc(SCC(=O)NC2CCCC2)c2c(C)c(C)sc2n1	-4.48
CSc1ccc(C(=O)C2CCCN(C)C2)cc1 (centres unmarked)	-23.1
Cc1ccc(Cn2nnnc2CN2CCC(c3nc4ccc(Cl)cc4[nH]3)CC2)cc1	5.01
CN(Cc1ccccn1)Cc1cn(Cc2ccccc2)nc1-c1ccc2c(c1)OCO2	-20.6
CN(CC(=O)N1CCN(c2ccc(F)cc2)CC1)S(=O)(=O)c1ccc2c(c1)c(=O)n(C)c(=O)n2C	-0.425
Cc1cccc(Nc2nc(-c3ccccn3)cs2)n1	12.9
COc1ccc(N2CCN(C(CNC(=O)COc3ccccc3)c3ccco3)CC2)cc1 (centres unmarked)	-67
Cc1cccc(NC(=O)CN2CCN(C(=O)c3c(C)nn(Cc4ccccc4)c3C)CC2)c1C	-20.4
c1ccc2c(c1)CC(CN1CCNCC1)O2 (centres unmarked)	-52.3
Cc1oc(-c2ccc(Cl)cc2)nc1CN1CCCC(C(=O)N2CCOCC2)C1 (centres unmarked)	-53.8
CSc1ccc(C(=O)C2CCCN(Cc3cccnc3)C2)cc1 (centres unmarked)	-53
O=C(c1ccco1)N1CCN(Cc2csc(-c3ccccc3Cl)n2)CC1	-64.9

SMILES	hERG current change (%, negative = inhibition) at 10uM [%]
Cc1cc(OCC(=O)N2CCN(c3ccc(F)cc3)CC2)c2c(C)cc(=O)oc2c1	10.7
CCN(CC(=O)NCc1ccc(Cl)cc1)C(=O)c1cnc(Cl)c(Cl)c1	5.29
COc1ccc(/C(C)=N/NC(=O)CNC(=O)c2ccncc2)c(OC)c1	3.47
O=C1CCc2cc(S(=O)(=O)N3CCCC3C(=O)NC3CCCCCCC3)ccc2N1 (centres unmarked)	-50.3
CCOC(=O)c1nc(Nc2cc(Cl)ccc2OC)c2ccccc2n1	6.83
O=C(Nc1cccc(C(=O)O)c1)/C(=C\c1ccco1)NC(=O)c1ccc(Br)o1	-28.1
c1ccc(CCCN2CCN(c3ccccn3)CC2)cc1	-51.7
CC1CCCCN1CCCn1c(=S)[nH]c2ccccc2c1=O (centres unmarked)	-46.4
C=CCN1C(=O)c2ccc(C(=O)N3CCN(S(=O)(=O)c4cccc([N+](=O)[O-])c4)CC3)cc2C1=O	-30.4
Cc1ccc(-c2nnc(N3CCCCC3)c3ccccc23)cc1S(=O)(=O)N1CCN(C)CC1	-58.7
COc1ccc(-n2ncc3c(N4CCc5ccccc54)ncnc32)cc1	0.927
O=C(/C=C/c1ccccc1)Nc1cc(NC(=O)/C=C/c2ccccc2)cc(C(=O)O)c1	21.4
Cc1ccccc1/C=N\NC(=O)c1ccccc1-n1cccc1	18.5
COC(=O)c1cc(NC(=S)NCc2ccc(Cl)cc2)cc(C(=O)OC)c1	-20.6
COc1ccccc1C(=O)C1CCCN(C(=O)c2cc(CC(C)C)nc(C)n2)C1 (centres unmarked)	-60.5
NS(=O)(=O)c1ccc(CCNC(=O)C2CCCN(S(=O)(=O)c3cccnc3)C2)cc1 (centres unmarked)	-4.22
COc1cc(OC)cc(C(=O)N[C@H](C(=O)Nc2cc(C)cc(C)c2)C(C)C)c1	-54.7
O=C(CN(Cc1ccccc1)S(=O)(=O)c1ccccc1)N/N=C/c1ccc2c(c1)OCO2	8.28
Cc1ccc(OCC(=O)N2CCC3(CC2)CC(=O)c2ccccc2O3)cc1	-73.3
Cc1nc2nc(-c3ccccc3)cc(=O)n2[nH]1	11.8
CCOc1c(C)cnc2c1c(=O)n(Cc1cccc(Cl)c1)c(=O)n2C	-36.1
CSc1cccc(NC(=O)CCS(=O)(=O)c2cccc3nonc23)c1	-15.1
Cn1c(=O)cc(OCC(=O)N2CCN(c3ccccc3F)CC2)c2ccccc21	-17.5

SMILES	hERG current change (%, negative = inhibition) at 10uM [%]
O=[N+]([O-])c1ccc(C[n+]2cccc3ccccc32)cc1.[Cl-]	-3.07
CCCNC(=O)C1CCN(c2ccc(S(=O)(=O)N3CCOCC3)cc2Cl)CC1	6.36
CC(=O)c1c(C)oc2ccc(NS(=O)(=O)c3ccc(F)cc3C)cc12	-13.8
COCCCNC(=O)c1ccc2nc3ccccc3c(=O)n2c1	14.7
COc1ccc(/C=C/C(=O)NCCCn2ccnc2)cc1	-30.9
COC(=O)c1[nH]c(C)c(/C(O)=C2\C(=O)C(=O)N(CCN3CCOCC3)C2c2ccc(C)o2)c1C (centres unmarked)	-6.49
COc1cc2cccc(OC)c(=O)c2c(O)c1OC	-1.84
CCCNc1c(NS(=O)(=O)c2ccc3c(c2)CCCC3)c(=O)oc2ccccc12	8.8
CC1(C)CC(NC(=O)c2cc(Cl)ccc2Cl)CC(C)(C)N1	-1.21
Cn1c(C(=O)NCCN2CCCCCC2)cc2c(=O)n(C)c3ccccc3c21	-13.4
CCO[C@H]1OC(C(=O)Nc2ccccc2)=C[C@@H](c2cn(C(C)=O)c3ccccc23)[C@@H]1CCCO	-62.5
O=C(Nc1cccc(C(=O)O)c1)/C(=C\c1ccco1)NC(=O)c1ccccc1Cl	7.53
CN1CCN(c2ccccc2NC(=O)c2ccc(-c3ccccc3[N+](=O)[O-])o2)CC1	-67.9
COc1ccc(/C=N\NC(=O)c2ccccc2[N+](=O)[O-])cc1COc1c(F)c(F)c(F)c(F)c1F	8.06
Cn1c(=O)[nH]c(=O)c2c1nc(N1CCCC1)n2CCCSc1nc2ccccc2o1	-25.4
O=C(c1ccc([N+](=O)[O-])s1)N1CCN(c2cccc(Cl)c2)CC1	-66.1
CCCCn1c(SCc2c(C)noc2C)nc2cc(S(N)(=O)=O)ccc21	-43.1
CC(C)n1c(NCc2nc3ccccc3n2C)nc2ccccc21	-46.4
CC[N+](CC)(CCCCS(=O)(=O)[O-])CCNP1(=O)C=C(c2ccccc2)OC(c2ccccc2)=C1	9.75
Cc1ccc(NC(=O)CS(=O)(=O)c2cn(CC(=O)N3CCOCC3)c3ccccc23)cc1	-0.0981
COC(=O)Cc1ccc(NC(=S)N2CCCC(CO)C2)cc1 (centres unmarked)	-63.2
COc1ccc(Cc2c(O)[nH]c(=S)[nH]c2=O)cc1	13.8
N#C/C(=C\c1ccc(O)c(O)c1)C(=O)NCCCc1ccccc1	-1.59

SMILES	hERG current change (%, negative = inhibition) at 10uM [%]
CN1CCN(CCCN2c3ccccc3Sc3ccc(C(F)(F)F)cc32)CC1.Cl	-30.4
O=C1CCc2cc(S(=O)(=O)N3CCC(C(=O)NC4CCCCCCC4)CC3)ccc2N1	10.8
Cc1ccc(NC(=O)COC(=O)c2ccc(Cl)nc2)cc1S(=O)(=O)N1CCCCC1	15.2
O=C(O)c1ccc([N+](=O)[O-])c(CS(=O)(=O)c2ccc(Cl)cc2)c1	6.82
NC(=O)N/N=C/c1cc(Br)ccc1OCC(=O)NCc1ccccc1	-6.43
O=Nc1ccc(NOC(=O)c2ccccc2)cc1	5.89
CCCc1nc(SCc2cccnc2)c2c(=O)n(C)c(=O)n(C)c2n1	-57.3
CC(CC(=O)N1CCN(c2ccccc2)CC1)S(=O)(=O)c1ccc2c(c1)NC(=O)CO2 (centres unmarked)	-20.1
CC(C)=NN1C(c2nonc2N)=NOC1(C)C	6.47
Cc1ccc(NC(=O)[C@H](NC(=O)[C@@H]2Cc3ccccc3CN2)c2ccccc2)cc1	-64.1
CN(Cc1ccccc1)C(=O)c1nc2ccccn2c1CNCCn1cccn1	-32.3
COc1ccc(Nc2nc(C)c3ccccc3n2)cc1	-17.4
O=C(Nc1cccc(-c2cscn2)c1)C1CCN(Cc2ccsc2)CC1	-65
COc1ccc(Nc2c(C)cccc2C)cc1	17.7
CCN1CCN(S(=O)(=O)Cc2ccccc2)CC1	8.52
Cc1ccn2cc(-c3cccc(NC(=O)c4ccccc4)c3)nc2c1	-19.6
COc1ccc2c(c1)CC(N1CCN(C)CC1)c1cc(OC)ccc1S2.O=C(O)/C=C\C(=O)O (centres unmarked)	-25.9
Cc1ccc(CNC(=O)c2cc3c(=O)n4ccccc4nc3n(Cc3ccco3)c2=N)cc1	-75.5
Cc1ccc(S(=O)(=O)N2CCCCC2)cc1NC(=O)c1cc(=O)[nH]c2ccccc12	-6.61
CC(O)CNc1nc2c(c(=O)n(C)c(=O)n2C)n1C/C=C/c1ccccc1 (centres unmarked)	-13.7
